Data taken from PubChem BioAssay (NCATS).
Results filed as inconclusive are left out. Entries that show only a call come without a potency. The source made the active and inactive calls. Calls follow the shape of the dose curve; as a rule, active = well fitted inhibition curve with a large enough effect; inconclusive = small, poorly fitted or top-dose-only effect; inactive = flat fitted curve, though single readings scatter.

system: CP215; assay: qHTS profiling for inhibitors of Plasmodium falciparum proliferation (AID 504749); also: nearly all actives have a fitted effect of over 60% in size; conditions: P. falciparum in erythrocytes, SYBR Green DNA, 72 h; series mostly up to 28.7 µM
Procedure, shortened: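 In a 72 h erythrocytic culture (37 C, humidified, 5% CO2) at 2.5% hematocrit and 0.3% starting parasitemia, compounds were tested; SYBR Green I in detergent lysis buffer stained parasite DNA overnight.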
Potency is read from the fitted curve at half-maximal effect.

SMILES	Potency
Nc1ccc(S(N)(=O)=O)cc1	inactive
C[C@H](Cn1cnc2c(N)ncnc21)OCP(=O)(O)O	inactive
CCOc1cc(CC(=O)N[C@@H](CC(C)C)c2ccccc2N2CCCCC2)ccc1C(=O)O	inactive
Oc1ccc(OCc2ccccc2)cc1	inactive
Cc1cccc(C)c1OCC(=O)N[C@@H](Cc1ccccc1)[C@@H](O)C[C@H](Cc1ccccc1)NC(=O)[C@H](C(C)C)N1CCCNC1=O	6.01 µM (active)
CNC[C@@H](O)[C@@H](O)[C@H](O)[C@H](O)CO	inactive
CCC1=C(C)CN(C(=O)NCCc2ccc(S(=O)(=O)NC(=O)NC3CCC(C)CC3)cc2)C1=O (stereo not drawn)	inactive
COc1cc(OC)c(C(=O)CCCN2CCCC2)c(OC)c1	inactive
O=P(O)(O)C(O)(Cn1ccnc1)P(=O)(O)O	inactive
c1ccc2[nH]c(-c3cscn3)nc2c1	inactive
Cc1cc2cc3c(C)cc(=O)oc3c(C)c2o1	inactive
CC(C)[C@H](N)C(=O)OCCOCn1cnc2c(=O)[nH]c(N)nc21	inactive
CCCCN(CCCC)CCC(O)c1cc2c(Cl)cc(Cl)cc2c2cc(C(F)(F)F)ccc12 (stereo not drawn)	0.0287 µM (active)
Cc1cc(=O)oc2cc(O)ccc12	inactive
Nc1cc(C(Cl)=C(Cl)Cl)c(S(N)(=O)=O)cc1S(N)(=O)=O	inactive
C[C@]12CCC(=O)C=C1CC[C@@H]1[C@H]2[C@@H](O)C[C@@]2(C)[C@H]1CC[C@]2(O)C(=O)CO	inactive
Cc1c(OCC(F)(F)F)ccnc1CS(=O)c1nc2ccccc2[nH]1 (stereo not drawn)	inactive
CN(C)c1ccc2nc3ccc(=[N+](C)C)cc-3sc2c1	0.12 µM (active)
